Where only a bound is given, the exact number is not on record here.

For this assay, the target named is Interleukin-8 (IL8, CXCL8), C-terminal His-tagged (Homo sapiens, UniProt P10145 SEQ:1-72). In words: competition; competition TR-FRET; G18C. Conditions: tags: C-terminal 6xHis (Sino Biological); ssRNA; 2'-F G, 2'-OMe A/C/U, 5' C6NH2, 3' idT. As to the method: To better understand the sequence requirements and to confirm the stem structures of members of the Aptamer 3 family as determined from sequence covariation analysis from both the primary and secondary (degenerate) selections, a series of variants which included mutations and deletions to the predicted stems were synthesized and screened (Table 24). Activity of each of these variants were tested using a time resolved competition TR-FRET assay in which the labeled parent Aptamer 3 was competed with increasing concentrations of unlabeled variants for binding to IL8 (FIG. 14). Briefly, 2-fold dilutions of thermally equilibrated aptamers were made in TR-FRET Buffer (50 mM MOPS, pH 7.4, 125 mM NaCl, 5 mM KCl, 50 μM CHAPS, 0.1 mg/mL BSA, 1 mM CaCl₂, and 1 mM MgCl₂). 5 μL of aptamer or control solution was added to 5 μl mix of 10 nM C-terminal His-tagged-IL8, 60 nM ALEXA FLUOR® 647-labeled Aptamer, and 5 nM anti-His-Eu (Perkin Elmer) in a black wall low volume 384 well plate (Greiner). For control, 5 μl of 1000-fold excess of unlabeled parent aptamer or 5 μl TR-FRET buffer alone was added to the mix of ALEXA FLUOR® 647-labeled aptamer, His-IL8, and anti-His-Eu. The plate was covered with a plate seal and subsequently incubated in the dark for 1 hour at room temperature. The plate was read on a Biotek CYTATION™ 5 plate reader. […]
UGAUGACGGUAGAUUACCGGUAGAGUGACCGCAUCU had a binding signal greater than 10 fold worse than Aptamer 3.

For the origin of these results see patent publication US20210230599, “STEM-LOOP COMPOSITIONS AND METHODS FOR INHIBITING INTERLEUKIN-8” (VITRISA THERAPEUTICS, INC., published 2021).
